Assay results from PubChem BioAssay AID652183 (National Center for Advancing Translational Sciences (NCATS), 2013).
Inconclusive results are not listed. Calls of active or inactive are those of the source. Calls follow the shape of the dose curve; as a rule, active = well fitted inhibition curve with a large enough effect; inconclusive = small, poorly fitted or top-dose-only effect; inactive = no such curve, though single readings can be large or run the other way.

Assay: qHTS Assay for Lipid Storage Modulators: Differentiation Assay against Probe and Analogs
Conditions: 3T3-L1 adipocyte differentiation, BODIPY lipid imaging, 8 d; series mostly up to 20 µM; activity change, negative = inhibition: at the top concentration
Source text: Storing lipids as a reservoir for energy or the anabolism of elementary metabolites is a common feature of probably all cells and is conserved from bacteria to humans. The universal cellular lipid storage organelle is the so-called lipid storage droplet (LD). Although ubiquitous, LDs share a simple structure composed of a hydrophobic core that harbors the storage lipids, which is shielded by a droplet-specific phospholipid monolayer to which proteins are attached. The current model of LD biogenesis involves an incorporation of the lipid core into the membrane leaflets of the endoplasmic reticulum (ER) followed by a subsequent budding-like maturation of a LD, which ultimately pinches off. Once released, LD volume can increase by localized lipogenesis or fusion of existing droplets. Storage lipids are re-mobilized enzymatically by lipase activity. Lipase regulation in the adipocyte is heavily studied and involves multiple components including catecholamine signaling, the LD-associated proteins Perilipin and comparative gene identification-58 (CGI-58) and at least two lipases named hormone sensitive lipase (HSL) and adipocyte triglyceride lipase (ATGL). LD regulation outside of the adipocyte is poorly understood and only few components are known. However, there is an urgent need to learn more about ectopic fat depots as mislocalized storage of lipids, for example in the liver or muscle, is an eminent health problem associated with insulin resistance or the metabolic syndrome. We developed a laser-scanning cytometer assay to enable 1,536-well screening and combined the results of the small molecules screen with an RNAi database based on lipid storage. […] NIH Chemical Genomics Center [NCGC] MLPCN Grant: MH085686 Assay Submitter (PI): Mathias Beller, Max-Planck-Institut fur Biophysikalische Chemie
3T3L1 cells were obtained from ATCC (CL-173). Pre-adipocyte medium (PM-1), differentiation medium (DM-2) and after adipocyte medium (AM-1) were purchased from Zen-Bio (# PM-1-L1, DM-2-L1, AM-1-L1). 200 uL of PM-1containing 3,000 cells was dispensed into each well of a 96-well plate (Corning, #3340), and the assay plates were incubated at 37 °C, 95% humidity and 5% CO2 for 3-5 days. The differentiation of pre-adipocyte to adipocyte was induced by removing the pre-adipocyte medium and replacing with 200 uL of differentiation medium. 1 uL of compounds at different concentrations dissolved in differentiation medium were added to the assay plates, along with medium exchange for differentiation to test their effects on adipocyte differentiation. The final DMSO concentration was 0.5%.Triacsin C (Sigma-Aldrich T-4540), an inhibitor of long-chain fatty acyl CoA synthetase that blocks synthesis of triglycerides, was used as a positive control for lipid under-storage. […]

Q: For CCOc1ccc(CCNC(=O)c2cc3ccccc3n2Cc2ccccn2)cc1OCC, which Potency is on record?
A: 12.6 µM (active)

Q: Which “activity change, negative = inhibition” value does the source give for CCOC(=O)C1CCN(C(=O)C2(NC(=O)Nc3ccccc3Cl)CCCC2)CC1 here?
A: 56% (inactive)

Q: With CCOc1ccc(CCNC(=O)c2cc3sccc3n2Cc2ccc(F)cc2F)cc1OCC as the molecule, how does the “activity change, negative = inhibition” value read?
A: -77.8% (inactive)

Q: For CCOc1ccc(CCNC(=O)c2cc3sccc3n2CCN(C)C)cc1OCC, which “activity change, negative = inhibition” value is on record?
A: -57.2% (inactive)
